The values that follow come from PubChem BioAssay (NCI).

Test systems include DU-145 prostate; MALME-3M melanoma; MDA-MB-231 breast; RXF 393 renal; SF-268 CNS; SF-295 CNS; SF-539 CNS; UACC-257 melanoma; M14 melanoma.
Test in all cases: NCI-60 one-dose screen, 48 h (100 = growth as untreated, 0 = no growth, -100 = all killed)
Holding throughout (conditions): 10 µM

Molecules are shown by their SMILES. Compounds without any hit were thinned out: in the full panel of roughly 83,000, 20% have a hit.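 Values shown are percent growth following 48 h exposure of cells in 96-well plates to a single concentration of compound; below 10 was considered active.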 Values without a mark were called inactive. Activity calls are given as the source filed them.

With `COc1ccc2[nH]c(O)c(N=NC(=O)COc3ccc(NC(=O)Nc4ccc(Cl)cc4)cc3)c2c1`, the growth was 18.5% in the experiment with DU-145 prostate; -14.4% (active) in the experiment with MALME-3M melanoma; -69.9% (active) with MDA-MB-231 breast; 44.1% in the experiment with RXF 393 renal; -10.3% (active) in the experiment with SF-268 CNS; 14% in the experiment on SF-295 CNS. In addition, the growth in the experiment with SF-539 CNS is -39% (active); in the experiment with UACC-257 melanoma, 51.8%; in the experiment on M14 melanoma it was -27.2% (active).

Turning to `C=C(C)[C@@H]1CC[C@]2(COP(=O)(OCC)OCC)CC[C@]3(C)[C@H](CC[C@@H]4[C@@](C)(CCCN)[C@H](C(=C)C)CC[C@]43C)[C@@H]12`, the growth with DU-145 prostate is 38%; with MALME-3M melanoma, 15.7%; with MDA-MB-231 breast it was 21.9%; in the experiment with RXF 393 renal, 6.32% (active); with SF-268 CNS, 42%; with SF-295 CNS it was 24.7%. Besides, the growth in the experiment on SF-539 CNS was 19%; in the experiment on UACC-257 melanoma it was 20.5%; in the experiment on M14 melanoma it was 18.2%.

`Cc1ccc(-c2nc3ccc(C(=O)N=Nc4c(O)[nH]c5ccc(Cl)cc45)cc3[nH]2)cc1`: the growth is 6.16% (active) with DU-145 prostate; -28.7% (active) with MALME-3M melanoma; -73% (active) in the experiment with MDA-MB-231 breast; -68% (active) in the experiment with RXF 393 renal; -33.4% (active) in the experiment with SF-268 CNS; 10.1% in the experiment on SF-295 CNS. The values for the growth in the experiment on SF-539 CNS, in the experiment on UACC-257 melanoma and in the experiment with M14 melanoma were 33.2%, 81.7% and 6.09% (active), respectively.
